Results reported in PubChem BioAssay AID1259374 (The Scripps Research Institute Molecular Screening Center, 2018).
In all, about 650,000 compounds went through this assay and about 5,900 (0.91%) were called active. No stated cut-off is given here; in the data, active means inhibition above about 50%; inactive means the rest. Many of the other results were omitted from the sample, so actives are more common in it than they were.

Each molecule was assayed against Microphthalmia-associated transcription factor (Homo sapiens) (UniProt O75030) (assay: MITF inhibitors, primary screen, biochemical, AlphaScreen, human (AID 1259374;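 further: 0% = vehicle wells with protein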)). Conditions: AlphaScreen MITF homodimerization, bead proximity signal; at 2.6 µM; active compounds read high.
Sequence of Microphthalmia-associated transcription factor (Homo sapiens) (O75030 whole entry, looked up): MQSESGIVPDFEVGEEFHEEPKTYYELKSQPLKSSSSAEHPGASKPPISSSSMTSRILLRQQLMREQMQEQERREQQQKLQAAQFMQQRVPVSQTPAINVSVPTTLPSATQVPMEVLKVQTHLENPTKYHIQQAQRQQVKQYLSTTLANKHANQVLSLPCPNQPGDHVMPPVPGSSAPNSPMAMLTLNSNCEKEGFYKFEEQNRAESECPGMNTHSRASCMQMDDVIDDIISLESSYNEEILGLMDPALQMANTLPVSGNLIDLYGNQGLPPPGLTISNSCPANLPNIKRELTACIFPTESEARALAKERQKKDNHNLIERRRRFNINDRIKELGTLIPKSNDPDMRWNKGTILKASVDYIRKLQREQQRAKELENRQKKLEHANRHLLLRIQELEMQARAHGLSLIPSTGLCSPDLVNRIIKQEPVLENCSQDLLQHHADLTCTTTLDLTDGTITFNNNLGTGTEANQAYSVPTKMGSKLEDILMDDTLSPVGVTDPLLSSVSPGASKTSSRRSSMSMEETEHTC

Row | Structure (SMILES) | inhibition
1 | O=C(CN1CCN(C(=O)c2cccs2)CC1)c1cccs1 | -1.86% (inactive)
2 | O=C(COc1ccc2c3c(c(=O)oc2c1)CCC3)Nc1cccc2ncccc12 | 2.18% (inactive)
3 | COc1cc(Br)cc(/C=N/NC(=O)c2cc(-c3ccccc3)n[nH]2)c1O | -36.5% (inactive)
4 | CCCCOc1ccccc1OCCCN1CCN(C)CC1 | -4.11% (inactive)
5 | Cc1cncn(CC(=O)NCCOc2ccccc2)c1=O | -1.97% (inactive)
6 | O=C(NCCc1ccc(F)cc1)c1ccc(Br)o1 | -9.44% (inactive)
7 | Cc1ccc(C(=O)NNC(=O)C2Cc3ccccc3CN2C(=O)c2ccco2)cc1 (stereo not given) | 3.81% (inactive)
8 | O=C(CN1C(=O)CCC1=O)Nc1ccc(O)c(-c2nc3ccccc3s2)c1 | 0.38% (inactive)
9 | CCN(CC)CCN1COc2c(cc(Cl)c3cccnc23)C1 | 102% (active)
10 | COc1cc(/C=C2/SC(=S)N(C(CCSC)C(=O)O)C2=O)ccc1O (stereo not given) | 15.5% (inactive)
11 | O=C(N/N=C/c1ccccc1Cl)C(=O)N/N=C/c1ccccc1Cl | 17.2% (inactive)
12 | CCN(CC)S(=O)(=O)c1ccc(OCC(=O)Nc2ccc(C(C)=O)cc2)c([N+](=O)[O-])c1 | -5.88% (inactive)
13 | CC(=O)c1ccc(NC(=O)C(C)NCc2ccc(C)cc2)cc1 (stereo not given) | 76% (active)
14 | C#CC(C)(C)OC(=O)C1C2C=CC(C2)C1C(=O)O (stereo not given) | 21.6% (inactive)
15 | Brc1cccc(CN2CCN(Cc3cccnc3)CC2)c1 | 77.7% (active)
16 | Cc1[nH]c(=O)[nH]c(=O)c1S(=O)(=O)N1CCC(Cc2ccccc2)CC1 | -4.65% (inactive)
17 | COc1ccccc1OCCOCCOc1ccccc1OC | -12.3% (inactive)
18 | C=CCc1ccc(OCCN2CC(C)OC(C)C2)c(OC)c1 (stereo not given) | 34.3% (inactive)
19 | O=C1CCN(Cc2cccnc2)CCN1Cc1c(F)cc(F)cc1F | 10.8% (inactive)
20 | COc1ccccc1/C=C/CN1CCN(C)CC1 | 44.2% (inactive)

Row | Structure (SMILES) | inhibition
21 | Cc1ccc(CNC(=O)Cn2ncc3c2-c2ccccc2OC3)cc1 | 4.23% (inactive)
22 | Cc1cccc(OCc2nc(C#N)c(NCCCN(C)C)o2)c1 | -13.4% (inactive)
23 | Cc1cccnc1NC(=O)CSc1nnc(COc2ccc(C(C)C)cc2)n1C | 53.7% (active)
24 | COc1ccc(Br)cc1CN1CCN(C(C)=O)CC1 | 2.27% (inactive)
25 | COCCCn1c(SCC(=O)NC2CCCCC2)nnc1-c1ccccc1 | 8.3% (inactive)
26 | Clc1ccc(CN2CCN(CC3CC=CCC3)CC2)cc1 (stereo not given) | 78.5% (active)
27 | O=[N+]([O-])c1ccc(OCc2nnc(SCCN3CCOCC3)n2-c2ccccc2)cc1 | 53.2% (active)
28 | O=C(CNCc1ccc(F)cc1)Nc1ccc(N2CCCC2)cc1 | 53.1% (active)
29 | CCOc1ccc(CN2CCN(Cc3ccc(OCC)cc3)C(CCO)C2)cc1 (stereo not given) | 8.91% (inactive)
30 | CCCCNC(=O)c1ccc(-n2nnc3ccccc3c2=O)cc1 | 5.61% (inactive)
31 | CS(=O)(=O)N1CCC(c2nc3c(nnn3Cc3cccc(Cl)c3)c(=O)[nH]2)CC1 | 9.95% (inactive)
32 | CCOC(=O)c1sc2nc(SCC(=O)N3CCCC3)n(Cc3ccc(C)cc3)c(=O)c2c1C | -3.14% (inactive)
33 | CN1CCN(S(=O)(=O)c2ccc(F)c(Cl)c2)CC1 | 19.5% (inactive)
34 | CCN(CC)c1ccc(NC(=O)c2ccc(OC)cc2)c(C)c1 | -6.58% (inactive)
35 | COc1ccc(Cn2nc(-c3ccncc3)oc2=O)cc1 | 3.66% (inactive)
36 | O=C(NCC(c1cccnc1)N1CCOCC1)c1ccc(F)cc1 (stereo not given) | -7.05% (inactive)
37 | O=C(Nc1cc(Cl)ccc1Cl)c1cc(C2CC2)on1 | -4.67% (inactive)
38 | O=C(CN1CCN(CC(=O)c2ccco2)CC1)Nc1ccc(Cl)c(Cl)c1 | 65.2% (active)
39 | CCC(C)NCCOCCOc1cc(C)cc(C)c1C (stereo not given) | 70.4% (active)
40 | CC(C)OC(=O)C1=c2/c(=C/c3ccco3)c(N)c(C#N)n2C(=O)C(c2ccco2)S1 (stereo not given) | 14.9% (inactive)

Row | Structure (SMILES) | inhibition
41 | Cc1cc(Br)ccc1OCCN1CCNCC1 | 36.3% (inactive)
42 | CC1CCC2C(=O)N(c3ccc(I)cc3)C(=O)C2C1 (stereo not given) | 51.1% (active)
43 | CCC(C)C(=O)NCc1nnc2n1CCN(Cc1cccnc1)CC2 (stereo not given) | 0.14% (inactive)
44 | COc1ccc(/C=C/C(=O)OCCN2CCOCC2)cc1 | 12.6% (inactive)
45 | COc1ccc(OCCCC(=O)Oc2ccc(OC)cc2)cc1 | 80.3% (active)
46 | CCOC(=O)c1ccc2c(c1)nc(C(C)C)n2CC | 29.7% (inactive)
47 | CCc1cccc(OCCOCCn2ccnc2)c1 | 65.1% (active)
48 | O=S(=O)(NC1CCCC1)c1ccc(-c2ccc(S(=O)(=O)NC3CCCC3)cc2)cc1 | -2.79% (inactive)
49 | COc1ccc(CN2CCN(Cc3ccccc3C)CC2)c(OC)c1OC | 56.1% (active)
50 | O=c1c2c(nc(SCc3ccccc3)n1-c1ccccc1)-c1ccccc1CC21CCCC1 | 7.99% (inactive)
51 | CC(Oc1cccc(Cl)c1)C(=O)Nc1ccccc1C(=O)N1CCN(Cc2ccccc2)CC1 (stereo not given) | 4.29% (inactive)
52 | CCOc1ccccc1N1CCN(S(=O)(=O)c2ccc([N+](=O)[O-])cc2)CC1 | 6.79% (inactive)
53 | Cc1cnc(C)c(-c2ccc3c(c2)CC(CNC(=O)/C=C/c2cccc(F)c2F)O3)n1 (stereo not given) | 10.3% (inactive)
54 | O=C(CN(Cc1cccs1)C(=O)c1nsc(Cl)c1Cl)NC1CCCC1 | 11.8% (inactive)
55 | CCCCN(CC)C(=O)c1c[nH]c2ccc(S(=O)(=O)N(C)c3ccc(CC)cc3)cc2c1=O | 1.47% (inactive)
56 | Fc1ccc(CN2CCN(C3CCCC3)CC2)cc1 | 57.1% (active)
57 | O=C(CSc1ccc2nc(-c3ccccc3)cn2n1)Nc1cccc2ccccc12 | -15.1% (inactive)
58 | Cc1ccc(NC(=O)C2C3NC(=S)N(c4ccc(F)cc4)C2(C)Oc2ccc(Br)cc23)c(C)c1 (stereo not given) | 8.95% (inactive)
59 | Cc1cc(-n2c(C)nc3ccccc3c2=O)ccc1NS(=O)(=O)c1ccccc1 | -5.82% (inactive)
60 | COc1cc(/C=N/n2c(-c3ccncc3)n[nH]c2=S)cc(OC)c1OC(C)=O | 6.48% (inactive)
